# Data: publication PMC12751014, “Non-Catalytic Inhibitors of the p38/MK2 Interface: Repurposing Approved Drugs to Target Neuroinflammation in Alzheimer’s Disease” (Journal of Medicinal Chemistry, 2025)
# Out of some 1,900 compounds screened, about 50 (3%) showed an effect of 50% or more. Many of the other results were omitted from the sample, so strong results are more common in it than they were.
# Biological target: p38/MK2 protein–protein interaction (VF-p38α / GST-MK2) (Homo sapiens, UniProt Q16539)
# Sequence (Q16539 2-360 limits assumed): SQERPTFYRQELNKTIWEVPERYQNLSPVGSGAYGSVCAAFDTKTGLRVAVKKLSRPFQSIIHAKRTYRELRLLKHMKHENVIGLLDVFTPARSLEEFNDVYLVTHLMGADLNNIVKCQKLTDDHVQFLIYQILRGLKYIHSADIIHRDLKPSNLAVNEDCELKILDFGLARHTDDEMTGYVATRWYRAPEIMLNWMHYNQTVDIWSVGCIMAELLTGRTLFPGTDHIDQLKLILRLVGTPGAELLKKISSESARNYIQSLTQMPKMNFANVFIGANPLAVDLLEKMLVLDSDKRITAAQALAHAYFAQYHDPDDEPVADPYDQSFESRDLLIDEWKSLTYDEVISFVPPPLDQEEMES
# Assay: primary screen, percent of control activity; higher = less effect of the substance
# Set-up: species or system HEK293T cell lysate transfected with VF-p38α and GST-MK2; unclear (methods say 'quintuplet replicates')
# Experimental: The TR-FRET assay was conducted in a 1536-well plate (Corning, catalog no. 3724) with HEK293T cell lysate transfected with VF-p38α and GST-MK2. Cell-lysate concentration was optimized with a titration experiment. Anti-Flag-Tb and anti-GST-d2 antibodies (Revvity, catalog no. 61FGBTLB) were used to couple p38α and MK2, respectively. A multiple-drop Combi dispenser (Thermo Scientific) combined reaction mixtures in quintuplet replicates. The TR-FRET signals were measured using a BMG Labtech PHERAstar FSX plate reader and normalized to the percent of DMSO control.
row,SMILES,Pct of control [%]
1,CC1CCc2c(N3CCC(O)CC3)c(F)cc3c(=O)c(C(=O)O)cn1c23 (centres unmarked),90.3
2,Cc1nc(NC(=O)N2CCCC2C(N)=O)sc1-c1ccnc(C(C)(C)C(F)(F)F)c1 (centres unmarked),108
3,CC(C)(C)CC(C)(C)c1ccc(O)c(Cc2ccc(Cl)cc2Cl)c1,88.3
4,Cc1c(NC(=O)c2ccc(C(C)(C)C)cc2)cccc1-c1cn(C)c(=O)c(Nc2ccc(C(=O)N3CCOCC3)cc2)n1,104
5,CC(=O)Nc1ccc(C(=O)Nc2ccccc2N)cc1,96.8
6,Cc1cc(C(C#N)c2ccc(Cl)cc2)c(Cl)cc1NC(=O)c1cc(I)cc(I)c1O (centres unmarked),45.2
7,CCN(C(=O)c1c(O)c2c(Cl)cccc2n(C)c1=O)c1ccccc1,88.3
8,Cc1cc(OCc2nnc(SC3CCCC3)n2-c2cccnc2)ccc1-c1ccc(S(C)(=O)=O)cc1,94.4
9,CN1CCc2cccc3c2C1Cc1ccc(O)c(O)c1-3.CN1CCc2cccc3c2C1Cc1ccc(O)c(O)c1-3.Cl.Cl.O (centres unmarked),44.4
10,Clc1ccc(CCC(Cn2ccnc2)Sc2c(Cl)cccc2Cl)cc1.O=[N+]([O-])O (centres unmarked),90.3
11,Oc1c(Br)cc(Br)c2cccnc12,104
12,CC(=O)OC1(C(C)=O)CCC2C3C=C(C)C4=CC(=O)CCC4(C)C3CCC21C (centres unmarked),106
13,O=C(CCCCCCC(=O)Nc1ccccc1)NO,102
14,O=C(C=Cc1cccc(S(=O)(=O)Nc2ccccc2)c1)NO,103
15,COc1cc(-c2ncn(C=CC(=O)OC(C)C)n2)cc(C(F)(F)F)c1,91.8
16,CN1CCCC1c1cccnc1.O=C(O)C(O)C(O)C(=O)O.O=C(O)C(O)C(O)C(=O)O (centres unmarked),91.9
17,NNC(=O)c1ccncc1,86.5
18,Nc1ccc(-c2ccc3ncc4ccc(=O)n(-c5cccc(C(F)(F)F)c5)c4c3c2)cn1,87.9
19,Br.CN1C2CC(OC(=O)C(CO)c3ccccc3)CC1C1OC12 (centres unmarked),98.3
20,COc1cc2nccc(Oc3ccc(NC(=O)C4(C(=O)Nc5ccc(F)cc5)CC4)cc3)c2cc1OC.O=C(O)CC(O)C(=O)O,72.9
21,COc1cc(=C2C=c3ccccc3=N2)[nH]c1=Cc1[nH]c(C)cc1C.CS(=O)(=O)O,37.5
22,Br.Cc1ccc(C(=O)Cn2c3c(sc2=N)CCCC3)cc1,96.8
23,CS(=O)(=O)O.CS(=O)(=O)O.Cc1ccc(C(=O)Nc2ccc(CN3CCN(C)CC3)c(C(F)(F)F)c2)cc1C#Cc1cnc2[nH]ncc2c1,73.8
24,CN1C(=O)CCS(=O)(=O)C1c1ccc(Cl)cc1 (centres unmarked),95.4
25,CC1C=CC=CCCC=CC=CC=CC=CC(OC2OC(C)C(O)C(N)C2O)CC2OC(O)(CC(O)C(O)CCC(O)CC(O)CC(O)CC(=O)OC(C)C(C)C1O)CC(O)C2C(=O)O (centres unmarked),94.3

row,SMILES,Pct of control [%]
1,O=NN(CCCl)C(=O)NC1CCCCC1,82.9
2,O=c1c(O)c(-c2ccc(O)cc2)oc2cc(O)cc(O)c12,75.1
3,NC(=O)c1cccc(-c2cccc(OC(=O)NC3CCCCC3)c2)c1,91.2
4,Cc1ccccc1-n1c(Cn2ncc3c(N)ncnc32)nc2cccc(C)c2c1=O,93.1
5,CC(C)c1cc(C(C)C)c(CC(=O)NS(=O)(=O)Oc2c(C(C)C)cccc2C(C)C)c(C(C)C)c1,36.9
6,COc1ccc(-c2ccc3ncc4c(c3c2)n(-c2ccc(N3CCNCC3)c(C(F)(F)F)c2)c(=O)n4C)cn1.O=C(O)C=CC(=O)O,45
7,COc1cc2nccc(Oc3ccc(NC(=O)C4(C(=O)Nc5ccc(F)cc5)CC4)cc3)c2cc1OC,70.5
8,CS(=O)(=O)c1ccc(C2=C(c3ccccc3)C(=O)OC2)cc1,26.5
9,Cc1cc(Nc2ncnc3ccc(-c4ccc(CNCCS(C)(=O)=O)o4)cc23)ccc1Oc1ccn2ncnc2c1,24.2
10,CC1CN(CC(=O)Nc2ccc3c(c2)Cc2cccc(-c4cc(=O)cc(N5CCOCC5)o4)c2S3)CC(C)O1 (centres unmarked),82.7
11,COCCOc1ccc2c(c1)ncn2-c1ccc2cccc(N3CCC(N)CC3)c2n1,51.7
12,CCCC[N+]1(C)C2CC(OC(=O)C(CO)c3ccccc3)CC1C1OC12.[Br-] (centres unmarked),96.8
13,Cl.O=S(=O)(c1cccc2cnccc12)N1CCCNCC1,93.6
14,CCNCC.O=C(O)Cc1ccccc1Nc1c(Cl)cccc1Cl,95.1
15,O=C(Oc1ccc([N+](=O)[O-])cc1)N1CCC(C(O)(c2ccc3c(c2)OCO3)c2ccc3c(c2)OCO3)CC1,94.2
16,O=C(NCC1(c2nc(-c3ccccc3)cs2)CCOCC1)c1cccc(-c2noc(C(F)(F)F)n2)c1,114
17,Nc1ncnc2c1ncn2[C@@H]1O[C@H](CO)[C@@H](O)[C@@H]1O [S1784],91.5
18,CC1=CC(=O)NS(=O)(=O)O1.[K],95.6
19,O=c1c2ccccc2nc2n1CCc1c-2[nH]c2ccccc12,100
20,Cc1cccc(N(C)C(=S)Oc2ccc3ccccc3c2)c1,101
21,CC(C)(Oc1ccc(CCNC(=O)c2ccc(Cl)cc2)cc1)C(=O)O,96.7
22,O=[N+]([O-])C=Cc1ccc2c(c1)OCO2,40.3
23,CN(C)CCCN1c2ccccc2Sc2ccc(C(F)(F)F)cc21.Cl,95.7
24,N#CC(c1ccc(Cl)cc1)c1c(Cl)cc(-n2ncc(=O)[nH]c2=O)cc1Cl (centres unmarked),72
25,C=CC(=O)Nc1cccc(Sc2nc(Nc3ccc(N4CCN(C)CC4)cc3)ncc2Cl)c1,91.7
